Our source for the z-score and composite z-score values is PubChem BioAssay.

Active and inactive are the calls of the source. Unless noted, the rule behind the calls is not given here.

Assay [1] is described as follows: HepG2 liver cancer cell viability effects, profiling panel, resazurin fluorescence, 24 h, PK04 Diversity Set (AID 1172). Note: test concentration not given here. The conditions noted are these: higher = more signal.
Assay [2] in a line: basal S. cerevisiae growth modulation, no modifier, primary screen, OD600, strain BY4716, 24 h, basal condition (AID 1173). The conditions noted are these: OD600, 24 h, higher = more signal, called active from +8 up or from −8 down.
Assay [3] in a line: MM1S myeloma cell viability, profiling panel, resazurin fluorescence, basal, 24 h, PK04 Diversity Set (AID 1174). Note: test concentration not given here. To be noted: higher = more signal, called active from +8 up or from −8 down. For orientation: Resazurin is reduced to fluorescent resorufin, in cell work by metabolically active cells.
Assay [4] has as its target Dihydroorotate dehydrogenase (quinone), mitochondrial (Plasmodium falciparum (isolate 3D7)) (UniProt Q08210). Kind of assay: PfDHODH enzyme inhibitors, primary screen, biochemical, C-terminal His tag, absorbance 600 nm (AID 1175).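 Note: recombinant parasite enzyme with a five histidine tag at its C terminus; test concentration not given here.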 The conditions noted are these: DCIP absorbance 600 nm, higher = more signal, called active from +8 up or from −8 down.
Assay [5] is described as follows: P. aeruginosa biofilm formation inhibitors, primary screen, strain PAO1, LB-PBS medium, absorbance 600 nm (AID 1176). Note: test concentration not given here. The conditions noted are these: P. aeruginosa PAO1 growth/biofilm, A600, 12 h; higher = more signal.
A short description of assay [6]: S. cerevisiae RM11-1a growth modifiers, primary screen, strain RM11-1a, OD600, basal, 24 h (AID 1177).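 Note: cultures grown under basal conditions with no added stressor; test concentration not given here.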 The conditions noted are these: OD600, 24 h, higher = more signal, called active from +8 up or from −8 down.
Assay [7] in a line: E. coli acrAB mutant growth effects, primary screen, E. coli filamentation inducers, strain DRC39, OD650, 24 h (AID 1178).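 Note: growth measured as culture turbidity by optical density at 650 nm; test concentration not given here.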 The conditions noted are these: higher = more signal, called active from +8 up or from −8 down.
A short description of assay [8]: E. coli acrAB mutant growth effects, primary screen, E. coli filamentation inducers, strain DRC39, OD650, 48 h (AID 1179).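 Note: screen aims at cell division blockers that make cells filament.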 To be noted: E. coli DRC39 delta-acrAB growth, higher = more signal, called active from +8 up or from −8 down.
Assay [9] is described as follows: RPMI8226 myeloma cell viability, profiling panel, resazurin fluorescence, basal, 24 h, PK04 Diversity Set (AID 1180).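 Note: RPMI8826 multiple myeloma cell line at 5000 cells per well; test concentration not given here.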 To be noted: higher = more signal.
Assay [10] concerns the target E3 ubiquitin-protein ligase XIAP (Homo sapiens) (UniProt P98170). Kind of assay: XIAP binders, primary screen, biophysical, small-molecule microarray, fluorescence 635 nm (AID 1181).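 Note: score merges 667 nm emission and signal to noise over triplicate slides.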 The conditions noted are these: small-molecule microarray binding, higher = more signal.

Sequence of Dihydroorotate dehydrogenase (quinone), mitochondrial (Plasmodium falciparum (isolate 3D7)) (Q08210 whole entry, looked up): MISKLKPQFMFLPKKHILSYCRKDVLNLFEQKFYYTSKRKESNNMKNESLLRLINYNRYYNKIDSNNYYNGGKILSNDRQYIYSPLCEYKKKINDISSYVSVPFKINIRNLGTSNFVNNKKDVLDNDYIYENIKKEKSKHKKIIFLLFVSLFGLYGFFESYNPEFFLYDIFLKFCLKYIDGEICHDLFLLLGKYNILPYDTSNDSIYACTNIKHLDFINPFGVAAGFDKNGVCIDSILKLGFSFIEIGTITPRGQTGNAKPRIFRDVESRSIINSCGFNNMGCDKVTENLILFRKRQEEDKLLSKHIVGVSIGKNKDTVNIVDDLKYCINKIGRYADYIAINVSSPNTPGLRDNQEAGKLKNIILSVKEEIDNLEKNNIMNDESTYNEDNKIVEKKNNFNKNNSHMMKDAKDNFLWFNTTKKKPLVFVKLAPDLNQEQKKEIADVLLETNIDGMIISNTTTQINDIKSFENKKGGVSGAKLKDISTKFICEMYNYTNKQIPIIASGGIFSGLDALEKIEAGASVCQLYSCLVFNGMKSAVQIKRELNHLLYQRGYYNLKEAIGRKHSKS
Sequence of E3 ubiquitin-protein ligase XIAP (Homo sapiens) (P98170 whole entry, looked up): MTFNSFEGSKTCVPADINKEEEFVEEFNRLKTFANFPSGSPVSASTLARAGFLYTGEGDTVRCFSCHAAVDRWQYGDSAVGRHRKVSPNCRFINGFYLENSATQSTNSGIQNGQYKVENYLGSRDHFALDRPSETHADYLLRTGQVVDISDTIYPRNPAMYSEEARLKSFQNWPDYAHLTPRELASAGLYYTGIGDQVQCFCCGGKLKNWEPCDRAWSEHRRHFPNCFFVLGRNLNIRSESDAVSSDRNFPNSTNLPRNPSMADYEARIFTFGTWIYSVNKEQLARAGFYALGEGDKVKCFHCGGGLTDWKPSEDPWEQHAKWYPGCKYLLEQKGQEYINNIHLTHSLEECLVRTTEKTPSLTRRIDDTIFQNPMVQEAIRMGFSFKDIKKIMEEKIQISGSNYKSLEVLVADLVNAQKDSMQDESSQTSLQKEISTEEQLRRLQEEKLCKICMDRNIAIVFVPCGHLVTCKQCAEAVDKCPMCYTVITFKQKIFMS

As to `CCOC1=C2C(c3ccc(C)cc3)N(S(=O)(=O)c3ccc(C)cc3)CC2n2c(=O)n(-c3ccccc3)c(=O)n2C1` (stereo not given), the z-score in assay [1] is -0.994; in assay [2], 1.21 (inactive); in assay [3] it was -0.932 (inactive); in assay [5], -0.172 (inactive); in assay [6] it was 0.135 (inactive); in assay [7], -0.15 (inactive). For the same compound, the z-score is 0.717 (inactive) in assay [8] and -0.774 in assay [9]. Also, the composite z-score in assay [4] was -2.05 (inactive); in assay [10], 0.199.

Turning to `COCCOC(=O)N1C(=O)[C@@]2(c3cc(C#CCC(C(=O)OC)C(=O)OC)ccc31)[C@H](c1ccc(OCCO)cc1)N1[C@H](c3ccccc3)[C@H](c3ccccc3)OC(=O)[C@H]1[C@@H]2C(=O)NC[C@H](O)c1ccccc1`, the z-score in [1] was 0.11; in [2], 2.19 (inactive); in assay [3] it was 0.241 (inactive); in assay [5], 2.7 (inactive); in assay [6], 3.3 (inactive); in assay [7], 0.732 (inactive). Further, the z-score was 0.855 (inactive) in assay [8] and -0.957 in assay [9]. Further, the composite z-score was 0.0044 (inactive) in assay [4] and 0.19 in assay [10].

`CC1CC/C=C\[C@H]2OC34C=CCN(CCN5CCOCC5)C(=O)[C@H]3N(CCCCCO)C(=O)[C@@H]4C2C(=O)O1` (stereo not given in full): the z-score in assay [1] is -0.693; in assay [2], -0.501 (inactive); in [3], 0.183 (inactive); in assay [5], -0.456 (inactive); in assay [6], 0.0357 (inactive); in assay [7], 0.408 (inactive). For the same compound, the z-score is 0.45 (inactive) in [8] and -0.977 in [9]. Besides, the composite z-score in [4] was 1.07 (inactive); in assay [10] it was 0.33.

In the case of `C=CC[C@@]1(C(=O)OC)N=C(c2ccc(OCCCO)cc2)O[C@@H]1c1ccccc1CN=[N+]=[N-]`, the z-score in [1] was 1.09; in assay [2], -12.3 (active); in assay [3], -1.72 (inactive); in [5] it was -0.347 (inactive); in assay [6], -0.712 (inactive); in assay [7] it was 0.419 (inactive). For the same compound, the z-score in assay [8] is 0.967 (inactive); in [9] it was -0.494. In addition, the composite z-score in assay [4] is -0.509 (inactive); in assay [10], -0.0868.

As for `CN(C)CCCCCCNC(=O)[C@@H]1C[C@@H]2C(=O)NCC(=O)N2[C@@H]1c1cccc(OCCO)c1`, the z-score in assay [1] is -0.358; in assay [2] it was -0.531 (inactive); in assay [3], -0.578 (inactive); in [5] it was 0.0067 (inactive); in assay [6] it was 0.536 (inactive); in assay [7], 0.757 (inactive). The z-score in assay [8] is 0.614 (inactive); in [9], -1.12. Moreover, the results for the composite z-score in assay [4] and in assay [10] were -1.08 (inactive) and 0.0043, respectively.

For `CCOC(=O)C1=CC[C@@H](c2ccccc2)N(S(=O)(=O)c2ccc(C)cc2)[C@H]1c1ccc(C#N)cc1`, the z-score is 0.162 in [1]; 1.5 (inactive) in [2]; -0.116 (inactive) in assay [3]; 0.381 (inactive) in assay [5]; -0.299 (inactive) in [6]; -0.604 (inactive) in [7]. Besides, the z-score was -0.288 (inactive) in [8] and -1.4 in [9]. Further, the values for the composite z-score in assay [4] and in assay [10] were -0.0753 (inactive) and 0.0123, respectively.

With `[N-]=[N+]=Nc1ccccc1[C@H]1OC(c2ccc(OCCCO)cc2)=N[C@@]1(CCS(=O)(=O)c1ccccc1)C(=O)N1CCOCC1`, the z-score in assay [1] was -0.512; in assay [2], 0.917 (inactive); in assay [3], -1.45 (inactive); in assay [5], 1.75 (inactive); in assay [6], 1.45 (inactive); in [7] it was 0.713 (inactive). For the same compound, the results for the z-score in [8] and in assay [9] were 0.187 (inactive) and -1.33, respectively. Also, the composite z-score in assay [4] is 0.499 (inactive); in assay [10], 0.389.

Take `O=C(N1CCCCC1)[C@]1(CCS(=O)(=O)c2ccccc2)N=C(c2ccc(OCCCO)cc2)O[C@@H]1c1ccccc1`: the z-score is 0.0192 in assay [1]; -0.678 (inactive) in [2]; -2.49 (inactive) in [3]; -0.345 (inactive) in assay [5]; 0.525 (inactive) in [6]; 0.779 (inactive) in [7]. In addition, the z-score in assay [8] was -0.385 (inactive); in assay [9], -1.61. Also, the composite z-score in [4] is 0.813 (inactive); in assay [10] it was 0.0257.

With `C=C(CCCC)C(=O)CC[C@H](OC(=O)c1ccccc1-c1ccccc1C(=O)O)c1ccc(CO)o1`, the z-score in assay [1] is 0.985; in assay [2] it was 0.671 (inactive); in assay [3] it was 0.319 (inactive); in [5], 0.497 (inactive); in assay [6], 0.996 (inactive); in assay [7], -0.154 (inactive). For the same compound, the figures for the z-score in [8] and in assay [9] were 0.16 (inactive) and 0.64, respectively. In addition, the values for the composite z-score in assay [4] and in assay [10] were -0.72 (inactive) and -0.154, respectively.

Take `CN(C)CCCC[C@@H]1NC(=O)[C@@H]2C[C@H](C(=O)NCCCCCCN)[C@H](c3ccc(O)cc3)N2C1=O`: the z-score in [1] is -1.14; in assay [2], 0.531 (inactive); in [3] it was 0.427 (inactive); in assay [5], 0.643 (inactive); in assay [6], 0.793 (inactive); in assay [7], 0.254 (inactive). For the same compound, the z-score was -0.234 (inactive) in assay [8] and 0.109 in [9]. Further, the figures for the composite z-score in assay [4] and in [10] were -2.06 (inactive) and -0.157, respectively.

In the case of `C=CCNC(=O)[C@H]1[C@@H]2C(=O)O[C@@H](c3ccccc3)[C@@H](c3ccccc3)N2[C@@H](c2ccc(O)cc2)[C@]12C(=O)Nc1ccc(C#Cc3ccc(OC)cc3)cc12`, the z-score in assay [1] is -1.56; in assay [2] it was 0.885 (inactive); in assay [3], -1.57 (inactive); in [5], 0.971 (inactive); in assay [6] it was 1.14 (inactive); in assay [7], 0.461 (inactive). The z-score in assay [8] is 0.0221 (inactive); in assay [9], -3.24. The composite z-score is -27 (active) in [4] and -0.0022 in assay [10].

Regarding `C=C(CCCC)/C(=C/C[C@@H](OC(=O)c1ccncc1)c1ccc(CO)o1)c1cc(C(=O)OC)ccc1OC`, the z-score was 0.116 in assay [1]; -0.973 (inactive) in [2]; -0.864 (inactive) in assay [3]; 0.847 (inactive) in assay [5]; -0.513 (inactive) in [6]; 1.15 (inactive) in [7]. The results for the z-score in assay [8] and in assay [9] were 0.84 (inactive) and -0.466, respectively. The composite z-score in assay [4] was -5.02 (inactive); in assay [10] it was 0.508.

As for `C=C(C(=O)CC[C@H](OC(=O)c1cccnc1)c1ccccc1OCCO)C(C)C`, the z-score in [1] was 0.3; in [2], -0.993 (inactive); in assay [3] it was -1.5 (inactive); in assay [5], 0.686 (inactive); in assay [6], -0.237 (inactive); in [7] it was 0.283 (inactive). The z-score is 0.237 (inactive) in [8] and -2.14 in [9]. In addition, the figures for the composite z-score in [4] and in assay [10] were -0.429 (inactive) and -0.0994, respectively.
